Source: PubChem (National Center for Advancing Translational Sciences (NCATS))
Most compounds without a hit are left out; they make up all but 6.2% or so of the library.
HT1080NT lethal – qHTS for induction of synthetic lethality in tumor cells producing 2HG: qHTS for the HT-1080-NT fibrosarcoma cell line | HT-1080-NT fibrosarcoma viability, CellTiter-Glo ATP luminescence, 48 h | Potency, µM (doses to about 46.1 µM), inactives show top-dose activity, negative = less viability, hits mostly cytotoxic | hit rate 1.6% among 360,000;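 also: NT is the 2HG producing partner of a matched IDH1 knockdown line; 0% = DMSO-treated cells and -100% = media-only wells without cells; nearly all actives have a fitted effect of over 55% in size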
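Luminescent CellTiter-Glo readout after 48 hours of compound exposure at 37 degrees C defined viability of HT-1080-NT cells. Activity was normalized to DMSO wells and cell-free media wells; concentration-response curves were fitted and assigned curve classes.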
KB-V1 MDR tox – qHTS assay for MDR1-selective chemotherapeutics: Primary screen using the drug-selected MDR subline cells KB-V1 | KB-V1 MDR cells viability, CellTiter-Glo, 72 h | Potency, µM (series often up to 46.1 µM), hits mostly cytotoxic | hit rate 3.4% among 400,000 | AID 1347076, 2019; also: % is scaled to controls: 0 for no effect and ±100 for the full control effect; nearly all actives have a fitted effect of over 60% in size
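Cytotoxicity toward P-gp-expressing KB-V1 cells was determined as loss of CellTiter-Glo luminescence after 72 h at 37 degrees C. Compounds were tested in quantitative HTS format across a concentration range, with curves fitted to normalized data.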
HT1080 IDH1KD tx – qHTS for induction of synthetic lethality in tumor cells producing 2HG: qHTS for the HT-1080-IDH1KD cell line. HT-1080 IDH1 knockdown viability, ATP luminescence, 48 h. Potency, µM (doses to about 46.1 µM), for inactives: at the highest dose activity, negative = toxicity, hits mostly cytotoxic. hit rate 2% among 360,000;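 also: 0% = DMSO wells and -100% = cell-free medium wells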
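Viability of IDH1-knockdown HT-1080 fibrosarcoma cells was assessed by CellTiter-Glo after 48 h at 37 °C with titrated compound; concentration-effect curves were classified by fit quality and response size.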
ATXN2 expr inh – Primary qHTS for Inhibitors of ATXN expression. HEK-293 ATXN2-luciferase reporter, luminescence, 24 h. Potency, µM (top dose mostly 57 µM), for the others: top-dose activity change, negative = inhibition, actives largely listed as inhibitors. hit rate 0.72% among 360,000. AID 1745845, 2022; also: % is scaled to controls: 0 for no effect and ±100 for the full control effect; nearly all actives have a fitted effect of over 55% in size
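ATXN2-luciferase reporter cells (luciferase flanked by upstream and downstream ATXN2 gene portions) were treated 24 h at 37 °C with compounds at up to 57 uM. SteadyGlo luminescence gave expression; GF-AFC fluorescence gave viability.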
KB-3-1 tox – qHTS assay for MDR1-selective chemotherapeutics: Primary screen using the parental adenocarcinoma cell KB-3-1; KB-3-1 viability, CellTiter-Glo ATP luminescence, 72 h; Potency, µM (highest dose often 46.1 µM), usual class: cytotoxic; hit rate 1.4% among 400,000; AID 1347075, 2019; also: % is scaled to controls: 0 for no effect and ±100 for the full control effect; nearly all actives have a fitted effect of over 60% in size
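Using CellTiter-Glo luminescence, growth of non-resistant KB-3-1 adenocarcinoma cells is assessed 72 h after pin-tool compound addition at 37 °C. Normalized responses across the concentration series yield fitted curves.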
S2 tox – Viability Counterscreen for Primary qHTS for Inhibitors of ATXN expression; S2 cells (HEK-293 line with an ATXN2-luciferase reporter) viability, CellTiter-Fluor protease fluorescence, 24 h; Potency, µM (doses to about 56.7 µM), most hits filed as cytotoxic; hit rate 0.49% among 400,000; also: nearly all actives have a fitted effect of over 40% in size
Numbers without * were called inactive; i = inactive; u = inconclusive; x = no result given; [ ] = another dose, or the depositor's remark. Calls follow the shape of the dose curve; as a rule, active = well fitted curve in the direction sought with a large enough effect; inconclusive = small, poorly fitted or top-dose-only effect, or another doubt; inactive = no such curve, though single readings can be large; an effect the other way counts as inactive or inconclusive. Potency is read from the fitted curve at half-maximal effect.

SMILES	HT1080NT lethal	KB-V1 MDR tox	HT1080 IDH1KD tx	ATXN2 expr inh	KB-3-1 tox	S2 tox
COc1cc(=O)n2c(c1C(=O)NCc1ccc3c(c1)OCO3)CCN(C(=O)c1ccccc1F)CC2	x	x	x	x	x	i
Cc1cc(C)cc(Nc2nc(-c3ccc(S(=O)(=O)N4CCCC4)cc3)cs2)c1	u	u	u	u	4.6µM*	i
Cc1nn(-c2ccccn2)c2c1-c1nc(N3CCOCC3)ncc1CC2	-3%	18µM*	2%	-24%	u	i
O=C(NCCCn1ccnc1)c1ccc(N2CCCCCC2)c([N+](=O)[O-])c1	23µM*	i	5.8µM*	x	i	i
COc1cccc(CNC(=O)COC(=O)c2ccc(-c3ccc(O)cc3)cc2)c1	u	u	21µM*	x	i	u
Cc1ccc(Sc2cc(C(=O)NCCCN(C)C)c3ccccc3n2)cc1	u	i	18µM*	-20%	i	u
O=C(Nc1ccc(-c2nc3cc(NC(=O)c4cccs4)ccc3o2)cc1)c1cccs1	7%	u	7%	10µM*	u	16µM*
CC(=O)Oc1ccc2nc(-c3ccco3)oc(=O)c2c1	25%	i	12%	-25%	i	i
O=C(NCC1(N2CCOCC2)CCCC1)c1cnn(-c2nccc(-c3ccco3)n2)c1C1CC1	x	x	x	x	x	i
Cc1nn(-c2ccc(F)cc2)c(-n2cccc2)c1C(=O)N1CCN(c2ccccc2F)CC1	x	10µM*	x	-13%	u	i
CCC(C(=O)NCc1ccccc1)n1ncn2c(cc3occc32)c1=O (centres undefined)	x	i	x	11%	i	i
Cn1c(CN2CCOCC2)nc2cc(NC(=O)c3ccccc3Cl)ccc21	2%	u	13%	-11%	i	i
COc1ccc(/C=C2\CN(Cc3ccccc3)C/C(=C\c3ccc(OC)cc3)C2=O)cc1	u	u	23µM*	u	u	u
CCOc1ccc2nc(N(CCCN(C)C)C(=O)c3ccc(S(=O)(=O)N4CCc5ccccc5C4)cc3)sc2c1	u	u	u	-36%	i	i
O=C(/C=C/c1ccc(OC(F)(F)F)cc1)Nc1cccc([S+](=O)([O-])Nc2ccccc2F)c1	x	i	x	x	i	x
O=C(CSC1=Nc2ccccc2N=C(c2ccc(F)cc2)C1)NCc1ccccc1Cl	x	i	x	-38%	i	u
Cc1cc(Cl)ccc1NC(=O)CN1C(=O)CSc2ccc(S(=O)(=O)N(C)C)cc21	x	i	x	-6%	i	i
CC(=O)c1cccc(NC(=O)c2cccc3c(-c4cccc(C(N)=O)c4)coc23)c1	u	i	-21%	32µM*	u	u
CCOc1ccc(C2C(C(=O)OC)=C(C)NC3=C2C(=O)c2ccccc23)cc1OC (centres undefined)	x	i	x	-19%	i	i
Cc1ccc2nc(COc3cccc(NC(=O)COc4ccccc4F)c3)cc(=O)n2c1	x	i	x	x	i	x
Cc1ccc(S(=O)(=O)/N=C2/C=C(C3C(=O)CC(C)(C)CC3=O)C(=O)c3ccccc32)cc1	-14%	16µM*	u	17%	i	i
OC1(c2ccccc2)CCN(Cc2ccccc2)CC1	-13%	i	2%	-12%	i	i
CC(C)c1ccc(NC(=O)C(NS(=O)(=O)c2ccc3c(c2)CCC(=O)N3)c2ccccc2)cc1 (centres undefined)	x	i	x	52%	i	u
Cc1ccc(C(=O)CSc2nnc3c4ccccc4nc(C(C)(C)C)n23)cc1	23%	u	0%	-16%	23µM*	i
